# This is a sample that favours compounds with a hit; in the whole collection about 3.5% have one here.
# FBPA Giardia inh = blocks Giardia fructose-bisphosphate aldolase activity. hit rate 0.71% among 290,000. Potency, µM (top dose mostly 59.6 µM), for inactives: top-dose activity, negative = inhibition, most hits filed as inhibitors. A8B2U2. purified Giardia FBPA. AID 2451; further: on the % scale 0 is the no-effect control and ±100 the full control effect; nearly all actives have a fitted effect of over 55% in size
# Target sequence (A8B2U2 whole entry, looked up): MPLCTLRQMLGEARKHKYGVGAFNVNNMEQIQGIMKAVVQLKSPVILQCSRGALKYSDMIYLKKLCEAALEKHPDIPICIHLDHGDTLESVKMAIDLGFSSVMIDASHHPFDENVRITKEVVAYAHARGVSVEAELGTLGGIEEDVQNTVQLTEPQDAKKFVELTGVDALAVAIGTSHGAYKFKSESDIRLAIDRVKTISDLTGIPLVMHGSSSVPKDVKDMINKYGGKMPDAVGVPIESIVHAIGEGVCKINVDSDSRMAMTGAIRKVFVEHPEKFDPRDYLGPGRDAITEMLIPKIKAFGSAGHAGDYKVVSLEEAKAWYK
#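 40 nM FBPA preincubated 10 min at RT with compound (up to 57.5 uM final), then substrate plus GAPDH/TPI/NAD/arsenate coupling and diaphorase/resazurin added. Fluorescence read after 20 min at RT, 525/598 nm.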
# Sm TGR block = S. mansoni TGR enzyme inhibition; Potency, µM (titrated, usually from 114 µM), for inactives: top-dose activity change, negative = inhibition, most hits filed as inhibitors; hit rate 3% among 360,000; Q962Y6; AID 485364; purified TGR, DTNB reduction, TNB absorbance 405 nm; further: on the % scale 0 is the no-effect control and ±100 the full control effect; nearly all actives have a fitted effect of over 60% in size
#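 First, TGR (20 nM dispensed) and NADPH were mixed with compound. Second, a 15 min room-temperature incubation followed. Third, further NADPH and then DTNB were added to start the reaction. Finally, TNB absorbance was monitored kinetically.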
# LmPK inhibitor = inhibitors of Leishmania mexicana pyruvate kinase; Q27686; AID 1721; Potency, µM (series often up to 57.5 µM), for the others: top-dose activity change, negative = inhibition, hits mostly inhibitors; hit rate 0.37% among 290,000; purified LmPK, Kinase-Glo ATP luminescence, 1 h; further: on the % scale 0 is the no-effect control and ±100 the full control effect
#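 In 50 mM imidazole pH 7.2 with 7 mM MgCl2, LmPK (0.1 nM) turned over PEP (0.5 mM) and ADP (0.1 mM) for 1 h at room temperature. Luciferase read-out of ATP.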
# RE007 growth inh = less growth of the S. pombe RE007 Vpr strain. S. pombe RE007 Vpr strain, BacTiter-Glo ATP luminescence, 24 h. Potency, µM (doses to about 92.2 µM), for inactives: top-dose activity change, negative = less growth, actives largely listed as inhibitors. hit rate 0.21% among 360,000. AID 651644; active means well fitted falling curve with a large enough effect; inconclusive means small, poorly fitted or top-dose-only effect; inactive means no such curve, though single readings can be large or run the other way; further: on the % scale 0 is the no-effect control and ±100 the full control effect; nearly all actives have a fitted effect of over 50% in size
#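 Fission yeast strain RE007, carrying one chromosomally integrated HIV-1 vpr copy, was seeded at OD 0.01 in PMG+AL medium with 23 nL pinned compound. After 24 h at 30 °C and 99% humidity, viability was read by BacTiter-Glo luminescence.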
# Tb PYK inh = inhibitors of Trypanosoma brucei pyruvate kinase; TbPYK enzyme, Kinase-Glo Plus ATP luminescence, 45 min; Q57TT1; hit rate 0.12% among 410,000; Potency, µM (highest dose often 76.8 µM), inactives show at the highest dose activity, negative = inhibition, usual class: inhibitors; further: on the % scale 0 is the no-effect control and ±100 the full control effect; nearly all actives have a fitted effect of over 50% in size
#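 Readout: single end-point luminescence (Kinase-Glo Plus, 10 min). Reaction conditions were TbPYK/substrate plus 130 uM ADP, 45 min at RT, pH 7.2 TEA buffer. No-enzyme wells served as controls, and data were normalized before concentration-response fitting.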
# NS1 inh = inhibitors of influenza NS1 protein function. Potency, µM (doses to about 46.1 µM), inactives show at the highest dose activity, positive = more growth. hit rate 0.4% among 270,000; calls by dose curve; further: actives are rising curves; nearly all actives have a fitted effect of over 50% in size
#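 Compounds were scored for reversing the slow growth caused by influenza A NS1 in S. cerevisiae, measured by optical density at 600 nm. Assay medium contained 2% galactose at pH 6.0; NS1-free yeast of the same strain were the positive control.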
# Active calls of the source: *; ? = inconclusive; / = not tested or not shown; [ ] = dose if it differs, or a comment. Unless noted, the call rests on the fitted dose curve; in most records, active means well fitted curve in the direction sought with a large enough effect; inconclusive means small, poorly fitted or top-dose-only effect, or another doubt; inactive means no such curve, though single readings can be large; an effect the other way counts as inactive or inconclusive. Potency means the concentration at half of the fitted maximal effect.
SMILES,FBPA Giardia inh,Sm TGR block,LmPK inhibitor,RE007 growth inh,Tb PYK inh,NS1 inh
Cc1cc2ccccc2n1-c1ccc(C(=O)N2CCC(C(=O)NCc3ccccc3Cl)CC2)s1,/,4%,/,/,4%,/
CCOC1(NC(=O)c2ccccc2)C(C)=CC(=O)C=C1C,-8%,25µM*,3%,-7%,?,0%
COc1ccc(C2C(C#N)=C(N)Oc3cc(C)n(Cc4ccco4)c(=O)c32)cc1 (stereo not given),?,32µM*,-3%,-19%,?,1%
COc1cc(OC)c2c(N)c(C#N)c(C(F)(F)C(F)(F)F)nc2c1,1%,9%,-3%,-7%,4%,-2%
Cc1occc1C(=O)Nc1ccc2c(c1)CCC2,-11%,-25%,13µM*,?,-21%,-93%
COc1cc(-c2nnc(SCCOc3cc(C)cc(C)c3)o2)cc(OC)c1OC,/,35µM*,/,/,-4%,/
Cc1ccc(NC(=O)COC(=O)CCc2c[nH]c(=O)[nH]2)cc1,-4%,32µM*,-2%,11%,-1%,-6%
Cc1ccc(CN(C)C(=O)C2CCC(=O)N(CCc3ccccc3)C2)o1 (stereo not given),-15%,13µM*,-5%,-11%,?,14%
CCc1ccc(C2=NN(S(C)(=O)=O)C(c3cccs3)C2)cc1 (stereo not given),5%,-23%,22µM*,-14%,-7%,-4%
COC(=O)c1nc2nc(-c3cccs3)cc(C(F)(F)F)n2n1,17%,-1%,0%,1%,0%,-4%
CC(=O)N1CCCc2cc(S(=O)(=O)N(C)CC(=O)Nc3cccc(C)c3C)ccc21,/,-1%,/,/,0%,/
Cc1nc2nc(-c3ccco3)nn2c(C)c1Cl,0%,22µM*,-14%,-16%,1%,4%
O=C(CC1C(=O)NCCN1Cc1ccc(F)c(F)c1)NCCn1cccn1 (stereo not given),-24%,45µM*,3%,-9%,-2%,0%
CCCCN(C(=O)CC1CCCC1)c1c(N)n(CC(C)C)c(=O)[nH]c1=O,/,-2%,/,18%,-13%,/
Cc1ccccc1N(CC(=O)N/N=C/c1cc(Br)c(C)o1)S(C)(=O)=O,-7%,79µM*,5%,-11%,-12%,-8%
Cn1cc(S(=O)(=O)N2CCOCC2)cc1C(=O)NCCc1ccccc1,2%,89µM*,-1%,8%,-6%,14%
N#Cc1ccc(CSc2nc3c(c(=O)[nH]2)CCC3)cc1,/,1%,/,/,4%,/
O=C(COc1ccccc1F)Nc1nnc(SCc2cc(=O)n3ccccc3n2)s1,/,0%,/,/,11%,/
CC(C)(C)c1ccc(S(=O)(=O)N2CCN(Cc3cc4c(cc3O)OCO4)CC2)cc1,/,2.8µM*,/,9%,6%,/
CCOC(=O)C1(CCOc2ccccc2)CCN(Cc2ccc(O)cc2)CC1,-3%,0%,-4%,-9%,-18%,0%
CN1CC(=O)N(CC(=O)N2N=C(c3ccc(Cl)cc3)CC2c2ccco2)C1=O (stereo not given),-13%,22µM*,0%[11.5 µM],-4%,1%,/
Cc1cccc(N=C2NC(=O)/C(=C/c3cccn3C)S2)c1C,-11%,?,-2%,-11%,-2%,-50%
CC(C)C[C@H](N)c1nnc(S(=O)(=O)Cc2ccc(F)cc2)o1,24%,1µM*,5%,-28%,4%,-63%
COc1ccc(NC(=O)c2sc3nc(-c4cc5ccc(OC)cc5oc4=O)[nH]c(=O)c3c2C)cc1,/,12%,/,/,1%,/
O=C(/C=C/c1ccco1)Nc1ccc(N2CCCC2)cc1,1%,-27%,-17%,3%,-23%,16%
O=C(CN1CCCC1)Nc1c2c(nc3ccccc13)N(Cc1ccccc1)CC2,?,2%,-3%,-12%,7%,-3%
CCCn1c2ccccc2c2cnn(CC(=O)N(Cc3ccccc3)C(C)C)c(=O)c21,/,3%,/,/,1%,/
CCOC(=O)c1ccc(NC(=O)CSc2nc(-c3ccc(F)cc3)cc(C(F)(F)F)c2C#N)cc1,/,4%,/,/,-4%,/
